# PubChem BioAssay
# Active and inactive are the calls of the source.
# Assays:
# Albumin (Bos taurus) = Albumin (Bos taurus) (UniProt P02769); assay: bovine serum albumin binders on microarray, profiling panel, artefact control for SMM control protein annotation, biochemical, small-molecule microarray, Alexa647 label, 635/667 nm fluorescence (AID 1118); conditions: BSA-A647 binding, fluorescence 635 nm, higher = more signal;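 also: score merges 667 nm emission intensity and signal-to-noise per printed compound spot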
# [1] = small-molecule microarray binders of probe aXIP, primary screen, biochemical, NeuroSMM set, 635/667 nm fluorescence (AID 1119); conditions: higher = more signal, called active from +8 up or from −8 down;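 also: probe is the protein aXip251-270 applied at 1 µg/mL to compound-printed slides; binding of probe to printed compounds measured as 667 nm fluorescence plus signal to noise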
# [2] = small-molecule binders of probe aNOTCH3, primary screen, biochemical, small-molecule microarray, 635/667 nm fluorescence (AID 1120); conditions: higher = more signal;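 also: probe is a biotin-tagged antibody raised against NOTCH3 rather than NOTCH3 protein; score merges spot fluorescence near 667 nm with spot signal to noise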
# [3] = small-molecule binders of probe aNOTCH2, primary screen, biochemical, small-molecule microarray, 635/667 nm fluorescence (AID 1121); conditions: higher = more signal;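 also: score merges feature fluorescence read at 667 nm with its signal to noise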
# [4] = biological target: Carbonic anhydrase 2 (Homo sapiens) (UniProt P00918); assay: CAII small-molecule binders, profiling panel, biochemical, small-molecule microarray, Alexa647-labelled CAII (AID 1122); conditions: CAII-A647 binding fluorescence, higher = more signal
# [5] = COS7 lysate on small-molecule microarray, probe aHis, 635 nm (AID 1123); conditions: COS7 cell lysate, fluorescence, higher = more signal;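 also: z-score combines 667nm fluorescence intensity with signal-to-noise per printed compound spot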
# [6] = compound binding in COS7 lysate, probe aLAP1, primary screen, cell lysate, small-molecule microarray (AID 1124); conditions: probe aLAP1, fluorescence, higher = more signal;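 also: lysate comes from COS7 cells expressing LAP1 and is applied at 0.3 µg/mL; score merges spot fluorescence near 667 nm with signal-to-noise over triplicate slides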
# Sam68 (KHDRBS1) = assay: Sam68 small-molecule binders, primary screen, biochemical, small-molecule microarray, 635 nm fluorescence (AID 1125); conditions: small-molecule microarray binding, higher = more signal;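 also: score merges 667 nm channel intensity with signal to noise over triplicate slides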
# [7] = system: Chordin-like protein 2 (CHRDL2); assay: CHRDL2 small-molecule binders, primary screen, biochemical, small-molecule microarray, 635 nm fluorescence (AID 1126); conditions: small-molecule microarray binding, fluorescence 635 nm; higher = more signal;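 also: printed compound slides probed with Chrdl2 protein at 4 µg/mL for 1 h at 4 C; score merges 667 nm emission intensity with signal to noise over three replicate slides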
# [8] = biological target: Concanavalin-A (Canavalia ensiformis) (UniProt P02866); assay: ConA small-molecule binders, primary screen, artefact control for SMM control protein annotation, biochemical, small-molecule microarray, Alexa647 label, 635 nm (AID 1127); conditions: ConA-A647 binding fluorescence, higher = more signal;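 also: z combines 667 nm emission intensity with signal-to-noise across three replicate slides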
# [9] = anti-His antibody binders, primary screen, artefact control for SMM control protein annotation, biochemical, small-molecule microarray, 635 nm fluorescence (AID 1128); conditions: anti-His Alexa647 antibody binding, higher = more signal;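 also: score merges feature fluorescence with signal-to-noise for each printed compound spot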
# [10] = system: Human papillomavirus type 1a E7 protein (residues 1-88); assay: HPV1a E7 small-molecule binders, primary screen, biochemical, small-molecule microarray, residues 1-88, 635 nm (AID 1129); conditions: small-molecule microarray binding, fluorescence 635 nm; higher = more signal
# [11] = biological target: Focal adhesion kinase 1 (Homo sapiens) (UniProt Q05397); assay: small-molecule microarray binders of FAK, primary screen, biochemical, 635/667 nm fluorescence, BSA, DTT (AID 1130); conditions: PTK2 binding, 635 nm fluorescence, higher = more signal;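 also: composite of spot emission at 667 nm and signal to noise over triplicate slides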
# [12] = system: Fibrinogen (Alexa647-labelled); assay: fibrinogen binders on compound microarrays, profiling panel, artefact control for SMM control-protein annotation, biochemical, small-molecule microarray, 635/667 nm fluorescence (AID 1131); conditions: fibrinogen-A647 binding fluorescence, higher = more signal;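 also: z-score merges 667 nm fluorescence with per-spot signal-to-noise over triplicate slides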
# [13] = biological target: Follistatin (Homo sapiens) (UniProt P19883); assay: follistatin binders on small-molecule microarrays, primary screen, biochemical, small-molecule microarray, 635/667 nm fluorescence (AID 1132); conditions: FST binding, 635 nm fluorescence, higher = more signal
# [14] = biological target: Fibroblast growth factor 2 (Homo sapiens) (UniProt P09038); assay: FGF2 binders on small-molecule microarrays, primary screen, biochemical, small-molecule microarray, 635/667 nm fluorescence (AID 1133); conditions: small-molecule microarray binding, FGF2, fluorescence 635/667; higher = more signal
# [15] = mitochondrial membrane potential change in A549 cells, profiling panel, cell-based, JC-1 fluorescence, basal, 24 h, 100 nL (AID 1138); conditions: higher = more signal;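 also: A549 lung adenocarcinoma cells under basal conditions with no added stimulus; test concentration not given here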
# Lefty1 = Lefty1 binders on small-molecule microarrays, primary screen, biochemical, small-molecule microarray, 635/667 nm fluorescence (AID 1139); conditions: small-molecule microarray binding, fluorescence 635/667; higher = more signal
# [16] = system: wheat germ agglutinin (Triticum aestivum), Alexa647-labelled; assay: wheat germ agglutinin binders on compound microarrays, profiling panel, artefact control for SMM control-protein annotation, biochemical, small-molecule microarray, 635/667 nm fluorescence (AID 1140); conditions: WGA-A647 binding, 635 nm fluorescence, higher = more signal;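 also: score merges 667 nm feature emission with signal to noise over triplicate slides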
# [17] = biological target: Luciferin 4-monooxygenase (Photinus pyralis) (UniProt P08659); assay: firefly luciferase enzyme inhibitors, primary screen, biochemical, luminescence, purified enzyme, 2006 set (AID 1141); conditions: SteadyGlo luminescence, 30 min, higher = more signal, called active from +8 up or from −8 down;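 also: cell-free assay with purified firefly luciferase at 100 ng per well in PBS; test concentration not given here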
# Luciferin 4-monooxygenase (Photinus pyralis), sequence (P08659 whole entry, looked up): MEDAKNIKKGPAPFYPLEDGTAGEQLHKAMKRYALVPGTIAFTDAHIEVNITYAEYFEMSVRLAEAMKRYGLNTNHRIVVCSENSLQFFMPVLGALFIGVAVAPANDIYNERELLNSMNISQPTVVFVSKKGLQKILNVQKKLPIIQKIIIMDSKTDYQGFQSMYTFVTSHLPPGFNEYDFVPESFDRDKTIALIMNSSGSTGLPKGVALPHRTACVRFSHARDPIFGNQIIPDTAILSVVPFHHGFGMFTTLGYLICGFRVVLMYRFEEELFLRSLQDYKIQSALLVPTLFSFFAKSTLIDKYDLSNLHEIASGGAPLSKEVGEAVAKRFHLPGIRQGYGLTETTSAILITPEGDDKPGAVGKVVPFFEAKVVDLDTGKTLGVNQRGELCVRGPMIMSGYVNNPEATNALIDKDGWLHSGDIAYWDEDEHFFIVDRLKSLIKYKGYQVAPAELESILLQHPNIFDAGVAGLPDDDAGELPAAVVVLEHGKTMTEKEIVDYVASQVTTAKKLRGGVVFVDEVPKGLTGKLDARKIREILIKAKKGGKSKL
# Fibroblast growth factor 2 (Homo sapiens), sequence (P09038 whole entry, looked up): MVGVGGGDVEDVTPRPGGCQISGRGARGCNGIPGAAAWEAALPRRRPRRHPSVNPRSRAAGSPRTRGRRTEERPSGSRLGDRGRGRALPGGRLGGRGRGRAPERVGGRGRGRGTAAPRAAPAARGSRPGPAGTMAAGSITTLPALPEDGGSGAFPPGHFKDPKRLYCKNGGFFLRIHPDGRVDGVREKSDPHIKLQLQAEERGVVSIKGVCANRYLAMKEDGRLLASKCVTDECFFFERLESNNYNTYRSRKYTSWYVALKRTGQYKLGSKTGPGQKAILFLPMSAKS
# Concanavalin-A (Canavalia ensiformis), sequence (P02866 whole entry, looked up): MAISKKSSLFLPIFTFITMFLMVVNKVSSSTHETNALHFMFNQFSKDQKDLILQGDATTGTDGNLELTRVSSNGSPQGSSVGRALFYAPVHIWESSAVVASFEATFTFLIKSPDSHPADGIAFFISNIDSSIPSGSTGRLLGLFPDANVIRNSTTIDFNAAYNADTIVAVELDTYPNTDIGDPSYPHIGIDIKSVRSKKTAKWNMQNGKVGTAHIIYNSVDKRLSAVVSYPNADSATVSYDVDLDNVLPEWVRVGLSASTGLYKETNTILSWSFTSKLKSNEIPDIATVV
# Focal adhesion kinase 1 (Homo sapiens), sequence (Q05397 whole entry, looked up): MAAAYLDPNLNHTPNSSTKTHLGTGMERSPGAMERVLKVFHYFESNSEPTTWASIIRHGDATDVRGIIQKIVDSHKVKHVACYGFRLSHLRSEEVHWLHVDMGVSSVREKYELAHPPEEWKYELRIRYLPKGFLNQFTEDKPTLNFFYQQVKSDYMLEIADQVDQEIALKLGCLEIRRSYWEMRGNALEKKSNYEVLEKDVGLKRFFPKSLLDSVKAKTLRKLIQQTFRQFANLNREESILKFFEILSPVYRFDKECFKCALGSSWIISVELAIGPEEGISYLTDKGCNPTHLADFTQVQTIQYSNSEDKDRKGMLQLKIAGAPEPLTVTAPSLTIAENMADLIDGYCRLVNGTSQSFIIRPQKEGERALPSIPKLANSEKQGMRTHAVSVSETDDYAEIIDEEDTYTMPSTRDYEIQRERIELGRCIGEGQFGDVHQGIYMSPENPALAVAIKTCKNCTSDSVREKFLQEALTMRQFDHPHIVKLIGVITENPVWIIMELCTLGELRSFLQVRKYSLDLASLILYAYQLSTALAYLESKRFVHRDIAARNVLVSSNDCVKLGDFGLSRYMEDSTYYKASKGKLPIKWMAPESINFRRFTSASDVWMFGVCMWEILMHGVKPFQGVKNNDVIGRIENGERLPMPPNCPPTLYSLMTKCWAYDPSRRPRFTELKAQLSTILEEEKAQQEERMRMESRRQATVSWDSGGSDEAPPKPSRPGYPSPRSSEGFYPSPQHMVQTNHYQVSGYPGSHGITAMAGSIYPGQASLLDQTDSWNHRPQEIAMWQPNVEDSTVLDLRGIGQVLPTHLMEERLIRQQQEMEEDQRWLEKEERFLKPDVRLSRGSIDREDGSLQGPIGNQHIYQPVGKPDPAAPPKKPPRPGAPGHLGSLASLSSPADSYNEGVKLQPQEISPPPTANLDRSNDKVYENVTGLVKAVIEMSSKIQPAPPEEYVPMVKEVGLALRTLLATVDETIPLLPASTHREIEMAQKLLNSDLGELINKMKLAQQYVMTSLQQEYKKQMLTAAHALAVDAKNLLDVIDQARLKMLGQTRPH
# Albumin (Bos taurus), sequence (P02769 whole entry, looked up): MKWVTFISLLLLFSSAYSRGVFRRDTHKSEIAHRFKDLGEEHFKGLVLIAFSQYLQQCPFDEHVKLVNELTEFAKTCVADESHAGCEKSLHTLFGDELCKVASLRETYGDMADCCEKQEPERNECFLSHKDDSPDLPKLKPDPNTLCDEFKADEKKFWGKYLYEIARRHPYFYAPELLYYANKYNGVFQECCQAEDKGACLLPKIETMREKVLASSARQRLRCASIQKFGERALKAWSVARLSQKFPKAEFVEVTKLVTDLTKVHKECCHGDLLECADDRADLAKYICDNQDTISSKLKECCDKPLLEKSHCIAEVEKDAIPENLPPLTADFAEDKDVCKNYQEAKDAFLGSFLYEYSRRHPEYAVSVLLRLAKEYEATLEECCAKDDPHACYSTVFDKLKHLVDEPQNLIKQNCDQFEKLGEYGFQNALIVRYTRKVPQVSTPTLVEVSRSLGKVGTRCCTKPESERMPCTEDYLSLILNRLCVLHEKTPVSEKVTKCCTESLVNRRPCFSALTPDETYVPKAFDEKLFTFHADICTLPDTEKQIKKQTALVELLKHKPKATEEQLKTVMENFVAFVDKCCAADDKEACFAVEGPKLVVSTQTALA
# Follistatin (Homo sapiens), sequence (P19883 whole entry, looked up): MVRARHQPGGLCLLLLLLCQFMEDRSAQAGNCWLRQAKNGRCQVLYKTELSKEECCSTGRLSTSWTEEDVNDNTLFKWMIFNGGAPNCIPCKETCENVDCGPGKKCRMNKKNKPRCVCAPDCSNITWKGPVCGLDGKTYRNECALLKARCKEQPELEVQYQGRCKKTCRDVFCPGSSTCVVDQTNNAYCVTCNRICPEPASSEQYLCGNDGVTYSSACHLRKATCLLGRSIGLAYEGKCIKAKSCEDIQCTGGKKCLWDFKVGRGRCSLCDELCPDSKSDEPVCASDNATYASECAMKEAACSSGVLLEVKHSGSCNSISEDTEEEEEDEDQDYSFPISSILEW
SMILES,composite z-score (Albumin (Bos taurus)),composite Z-score [1],composite z-score [2],composite z-score [3],composite z-score [4],composite z-score [5],composite z-score [6],composite z-score (Sam68 (KHDRBS1)),composite z-score [7],composite z-score [8],composite z-score [9],composite z-score [10],composite z-score [11],composite z-score [12],composite z-score [13],composite z-score [14],z-score [15],composite z-score (Lefty1),composite z-score [16],z-score [17]
CCN1C(C)=C(C(=O)OC)[C@@H](c2ccccc2)N2C(=O)[C@](O)(C(=O)OC)[C@@H](c3ccccc3)C(C(C)=O)=C12,-0.647,0.319 (inactive),0.641,-0.0483,0.916,-0.0995,-0.141,-0.0684,0.708,-1.15,0.189,0.0108,-0.413,-1.11,0.679,1.05,-0.21,1.1,-0.531,-1.03 (inactive)
CO[C@H]1O[C@H](CO)[C@@H](OC(=O)CCc2ccccc2)[C@@H]2OC(=O)[C@H](Cc3cccc(Br)c3)C/C=C/C[C@@H](Cc3cccc(Br)c3)C(=O)O[C@@H]12,0.803,0.258 (inactive),-0.15,-0.114,0.76,1.04,0.0054,0.7,-1.41,0.014,0.345,0.399,-0.0961,0.0162,-1.19,-0.706,0.309,-0.752,0.978,-1.07 (inactive)
O=C1O[C@@H](c2ccccc2)[C@@H](c2ccccc2)N2[C@@H](c3ccc(O)cc3)[C@]3(C(=O)Nc4ccc(C#CC5(O)CCCCCC5)cc43)[C@@H](C(=O)Nc3nc4ccccc4s3)[C@H]12,0.839,0.751 (inactive),0.173,0.0943,0.0181,1.95,0.807,1.35,0.896,1.08,1.87,1.22,0.706,0.886,1.37,1.21,-0.901,1.53,1.26,-1.4 (inactive)
C=CC[C@]1(C(=O)NCC(O)CO)N=C(c2ccc(OCCCO)cc2)O[C@H]1c1ccccc1 (stereo not given in full),0.704,1.59 (inactive),-0.0391,-0.0877,0.793,3.04,1.3,-0.126,-1.43,-0.49,0.307,0.904,0.12,0.106,-0.307,-0.651,0.985,-1.51,0.587,-0.428 (inactive)
C[C@@H]1NC(=O)CC=C[C@@H](C)[C@@H]2C=C[C@H](O)[C@@H](COC(=O)[C@H](C)NC(=O)CC=C[C@@H](C)[C@@H]3C=C[C@H](O)[C@@H](COC1=O)O3)O2,-0.942,-0.0764 (inactive),-0.0328,-0.179,-0.0551,-0.384,-0.0401,-0.116,0.786,-1.2,-0.689,-0.453,0.365,-0.917,1.29,0.859,-0.0173,1.41,-0.833,-0.595 (inactive)
C#CCCCON=C1C[C@@H](O)[C@@H](O)[C@@H]2[C@@H]3C(=O)N(Cc4ccc5c(c4)OCO5)C(=O)[C@@H]3CC[C@@H]12,0.352,-0.0164 (inactive),0.0225,-0.148,0.227,0.537,-0.0088,0.005,0.187,0.858,2.73,0.226,-0.0967,0.903,0.669,0.0999,0.505,0.847,1.14,0.76 (inactive)
C=C(CCCC)C(=O)CC[C@@H](OC(C)=O)c1ccccc1OCCO,-0.993,2.25 (inactive),-0.13,-0.117,0.638,-0.429,1.23,-0.665,-0.646,-1.43,-0.848,-0.806,-0.523,-1.75,-0.245,-0.508,0.846,-0.0521,-0.788,-1.33 (inactive)
CCCC/C=C/[C@H]([C@@H](O)Cc1ccccc1)N(CC#Cc1ccccc1)Cc1ccccc1Br,-0.861,0.911 (inactive),-0.346,-0.171,-0.382,0.0748,0.006,-0.61,-1.64,-0.89,0.0428,-0.462,-0.219,-0.986,-1.59,-1.37,1.03,-1.84,-0.788,-1.12 (inactive)
O=[N+]([O-])c1ccc(C[n+]2ccc3ccc(O)cc3c2)o1,0.895,0.14 (inactive),0.0736,-0.0746,0.64,0.466,0.98,0.534,0.0197,1.11,0.0131,0.275,0.326,0.596,1.04,0.227,1.25,0.392,1.12,-2 (inactive)
COC(=O)[C@H]1[C@@H]2COc3ccccc3[C@H]2N[C@H]1C(=O)OC,0.235,0.0807 (inactive),-0.0351,-0.135,0.414,0.476,0.315,0.429,0.122,0.548,-0.0432,0.0902,0.404,0.428,0.214,0.446,0.603,0.171,0.274,-1.37 (inactive)
CO[C@H]1COC(=O)[C@H](C)NC(=O)CC=C[C@@H](C)[C@H](NS(=O)(=O)c2ccc(C)cc2)COC(=O)[C@@H](OCc2ccccc2)C=C[C@@H]1C,0.228,0.0585 (inactive),-0.0932,-0.154,-0.367,-0.959,-0.659,0.133,1.03,-0.333,-1.04,-0.515,0.269,-0.394,0.641,0.574,1.87,1.02,-0.609,-0.893 (inactive)
C=CCNC(=O)[C@H]1[C@@H]2C(=O)O[C@@H](c3ccccc3)[C@@H](c3ccccc3)N2[C@@H](c2ccccc2OCCO)[C@]12C(=O)N(C(=O)OCCOC)c1ccc(C#CCNC(N)=O)cc12,0.676,-0.0888 (inactive),0.0379,-0.101,0.555,1.94,1.3,1.29,-0.246,1.14,1.26,1.17,0.409,0.742,0.776,0.104,0.423,0.629,1.11,-0.963 (inactive)
C=CCC(OC(C)=O)[C@@H]1[C@@H](N(Cc2ccc(-c3cccc(C(F)(F)F)c3)o2)C(=O)Cc2ccc(F)cc2)c2cc(OCCCO)ccc2N1C(=O)c1ccc(-c2ccccc2)cc1 (stereo not given in full),-0.701,-0.014 (inactive),-0.0996,-0.154,-0.215,-0.197,0.0045,-0.443,-0.294,-1.04,-0.656,-0.922,-0.131,-0.531,0.16,-0.246,1.74,-0.173,0.294,-0.306 (inactive)
CCN1C(C)=C(C(=O)OC)[C@@H](c2ccccc2)N2C(=O)[C@@]3(C(=O)OC)O[C@@]12[C@@H]1C(=O)CCC[C@@H]13,-0.439,-0.166 (inactive),-0.0345,-0.195,0.558,-0.503,-0.227,0.475,1.46,-0.92,-0.116,-0.356,-0.315,-1.47,1.29,1.01,0.862,1.48,-1.05,-2.3 (inactive)
C=CCc1cccc([C@@H]2[C@@H](C)CC[C@H]3C(=O)N4[C@H](c5cccc(CC=C)c5)[C@@H](C)CC[C@H]4C(=O)N23)c1,0.593,0.576 (inactive),0.0827,-0.0304,0.244,0.564,0.035,0.55,0.977,1.03,0.22,1.09,0.19,0.991,1.28,0.704,3.36,0.644,0.846,-0.744 (inactive)
COCCOC(=O)N1C(=O)[C@@]2(c3cc(C#CCCO)ccc31)[C@H](c1ccc(O)cc1)N1[C@H](c3ccccc3)[C@H](c3ccccc3)OC(=O)[C@H]1[C@@H]2C(=O)Nc1nc2ccccc2s1,0.0742,-0.0844 (inactive),0.272,-0.0649,0.16,0.372,0.403,1.29,0.633,1.17,0.607,1.19,0.214,0.992,1.27,0.955,-2.54,1.22,0.658,0.0884 (inactive)
